Several values for one entry are separate records, joined by “and”; a condition that tells them apart may be missing. Equal entries are not always repeated. Results filed as inconclusive are left out. Some structures have more than one record in an assay (separate samples or runs), and their calls can disagree. Activity calls are given as the source filed them. How the source made its calls, unless noted: active means hit-call score of the fitted dose curve at least 0.9, where 1 is the maximum; inactive means score below 0.9.

Chain of Nuclear receptor subfamily 4 group A member 2 (Homo sapiens) (P43354 whole entry, looked up): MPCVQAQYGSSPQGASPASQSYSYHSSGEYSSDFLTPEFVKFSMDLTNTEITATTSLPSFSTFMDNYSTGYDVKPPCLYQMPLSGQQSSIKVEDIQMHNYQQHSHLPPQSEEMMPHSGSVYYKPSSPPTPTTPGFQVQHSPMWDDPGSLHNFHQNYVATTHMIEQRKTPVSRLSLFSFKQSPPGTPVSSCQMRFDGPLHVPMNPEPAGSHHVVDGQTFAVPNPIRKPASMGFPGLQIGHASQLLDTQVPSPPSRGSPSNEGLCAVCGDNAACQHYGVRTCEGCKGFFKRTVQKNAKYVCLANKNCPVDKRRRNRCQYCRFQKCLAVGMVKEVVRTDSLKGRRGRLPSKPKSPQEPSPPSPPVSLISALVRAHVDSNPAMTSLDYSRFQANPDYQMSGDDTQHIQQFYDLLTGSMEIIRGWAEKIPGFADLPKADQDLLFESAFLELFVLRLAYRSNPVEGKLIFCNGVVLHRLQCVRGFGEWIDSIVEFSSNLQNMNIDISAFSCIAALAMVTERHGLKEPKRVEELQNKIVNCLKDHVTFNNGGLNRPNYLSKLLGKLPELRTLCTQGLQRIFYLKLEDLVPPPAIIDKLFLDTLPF
Chain of Nuclear respiratory factor 1 (Homo sapiens) (Q16656 whole entry, looked up): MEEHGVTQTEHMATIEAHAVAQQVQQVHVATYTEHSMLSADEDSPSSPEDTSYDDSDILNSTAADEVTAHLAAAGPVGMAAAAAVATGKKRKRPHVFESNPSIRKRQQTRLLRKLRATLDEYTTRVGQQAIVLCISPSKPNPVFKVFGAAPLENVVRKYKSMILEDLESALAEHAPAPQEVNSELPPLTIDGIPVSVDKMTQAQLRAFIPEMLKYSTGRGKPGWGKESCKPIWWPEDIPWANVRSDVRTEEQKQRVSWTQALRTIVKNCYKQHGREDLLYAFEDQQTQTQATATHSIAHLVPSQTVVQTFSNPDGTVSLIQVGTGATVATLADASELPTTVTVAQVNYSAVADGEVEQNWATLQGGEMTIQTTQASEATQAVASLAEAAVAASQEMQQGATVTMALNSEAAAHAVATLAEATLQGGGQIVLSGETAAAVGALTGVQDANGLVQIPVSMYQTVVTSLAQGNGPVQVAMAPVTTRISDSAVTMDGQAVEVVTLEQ

Tested on in one test: not listed separately
As to the kind of experiment: ATG_M_32_TRANS: Attagene TRANS-FACTORIAL HepG2 Assay for M32 Transcription Factor (Internal Marker) (AID 2282984; active means hit-call score of the fitted dose curve at least 0.9, where 1 is the maximum;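 further: transcript level of a background control reporter unit measured by RT-PCR and capillary electrophoresis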). The following applies: HepG2 Attagene TRANS M32 internal marker reporter. In short, it runs like this: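 Capillary electrophoresis of 6-FAM-labelled reporter fragments gives the signal; data fitted for gain over DMSO negative control. Source: HepG2 cells bearing transient multiple reporter transcription units, 24 h exposure.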
In the case of `CCCCCOC(=O)c1ccccc1C(=O)OCCCCC`, the call was inactive.
Turning to `c1ccc(C2CO2)cc1` (configuration not stated), the result was inactive.
The same measure, in the same setting: for `[Cl-].[Cl-].[Hg+2]` the value was “inactive”; for `Oc1ccc2ccc3cccc4ccc1c2c34`, “inactive”; for `ClCCOCCCl`, “inactive”.
Still for that read-out and setting: for `CN(C)C(=O)Nc1ccc(Cl)cc1` the value was “inactive”.
Take `CCNS(=O)(=O)C(F)(F)C(F)(F)C(F)(F)C(F)(F)C(F)(F)C(F)(F)C(F)(F)C(F)(F)F`: the outcome was inactive.
For the compound `O=[N+]([O-])C(Br)(CO)CO`, the compound was classed as inactive.
For `Cn1cc(-c2ccccc2)c(=O)c(-c2cccc(C(F)(F)F)c2)c1`, the compound was called inactive.
`O=C(Nc1ccccc1)c1ccccc1I`: the compound was classed as inactive.
Take `C[C@]12C=CC3=C4CCC(=O)C=C4CC[C@H]3[C@@H]1CC[C@@H]2O`: the call was inactive.
On the same count and under the same terms, for `CNC(=O)Oc1cccc2c1OC(C)(C)C2` the value was “inactive”.
Same read-out and setting: for `CN(C)c1ccc(C(=O)c2ccc(N(C)C)cc2)cc1` the value was “inactive”; for `CCCCCCCCn1sccc1=O`, “inactive”.
Same read-out and setting: for `ClC1=C(Cl)C2(Cl)C3C(Cl)C=CC3C1(Cl)C2(Cl)Cl` (configuration not stated) the value was “inactive”.
Turning to `c1ccc(NNc2ccccc2)cc1`, the result was inactive.
The same measure, in the same setting: for `O=[N+]([O-])c1ccc(Oc2ccc(Cl)cc2Cl)cc1` the value was “inactive”.
Still for that read-out and setting: for `CC(C)(C)C(O)(CCc1ccc(Cl)cc1)Cn1cncn1` (configuration not stated) the value was “inactive”.

A further test concerns the target Nuclear receptor subfamily 4 group A member 2 (Homo sapiens) (UniProt P43354). As to the kind of experiment: ATG_NURR1_TRANS: Attagene TRANS-FACTORIAL HepG2 Assay for human Nuclear Receptor Related Protein 1 (NURR1) (AID 2282985; active means hit-call score of the fitted dose curve at least 0.9, where 1 is the maximum). The note with it: HepG2 Attagene TRANS reporter, mRNA readout. In short, it runs like this: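 HepG2 / transient MRTU transfection / 24 h compound exposure / RT-PCR + CE fluorescence of reporter mRNA / gain-of-signal vs DMSO.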
In the case of `CCCCCOC(=O)c1ccccc1C(=O)OCCCCC`, the compound was classed as inactive.
On the same count and under the same terms, for `c1ccc(C2CO2)cc1` (configuration not stated) the value was “inactive”.
The same measure, in the same setting: for `Brc1ccc(Oc2ccccc2)cc1` the value was “inactive”; for `[Cl-].[Cl-].[Hg+2]`, “inactive”; for `[As]#[In]`, “inactive”.
With `ClCCOCCCl`, the outcome was inactive.
In the case of `CCNS(=O)(=O)C(F)(F)C(F)(F)C(F)(F)C(F)(F)C(F)(F)C(F)(F)C(F)(F)C(F)(F)F`, the compound was called inactive.
On the same count and under the same terms, for `CC(C)N(Cc1ccccc1)C(=O)C(C)(C)C` the value was “inactive”.
As to `C[C@]12C=CC3=C4CCC(=O)C=C4CC[C@H]3[C@@H]1CC[C@@H]2O`, the call was inactive.
The same measure, in the same setting: for `CNC(=O)Oc1cccc2c1OC(C)(C)C2` the value was “inactive”.
With `O=C(O)C1C2CCC(O2)C1C(=O)O` (configuration not stated), the outcome was inactive.
On the same count and under the same terms, for `CC(C)(OOC(C)(C)c1ccccc1)c1ccccc1` the value was “inactive”; for `O=[N+]([O-])c1ccc(Oc2ccc(Cl)cc2Cl)cc1`, “inactive”.

For the next test, the target named is Transcriptional activator Myb (Homo sapiens) (UniProt P10242). As to the kind of experiment: ATG_Myb_CIS: Attagene CIS-FACTORIAL HepG2 Assay for human Myeloblastosis (Myb) Proto-Oncogene Transcription Factor (AID 2282986). The following applies: HepG2 Attagene CIS-FACTORIAL Myb reporter transcription; actives raise or lower the signal. In short, it runs like this: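 In this HepG2 transient-transfection format, cis-regulated reporter mRNA is quantified 24 h post-dosing by RT-PCR with capillary electrophoresis, fitted bidirectionally to DMSO baseline.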
Chain of Transcriptional activator Myb (Homo sapiens) (P10242 whole entry, looked up): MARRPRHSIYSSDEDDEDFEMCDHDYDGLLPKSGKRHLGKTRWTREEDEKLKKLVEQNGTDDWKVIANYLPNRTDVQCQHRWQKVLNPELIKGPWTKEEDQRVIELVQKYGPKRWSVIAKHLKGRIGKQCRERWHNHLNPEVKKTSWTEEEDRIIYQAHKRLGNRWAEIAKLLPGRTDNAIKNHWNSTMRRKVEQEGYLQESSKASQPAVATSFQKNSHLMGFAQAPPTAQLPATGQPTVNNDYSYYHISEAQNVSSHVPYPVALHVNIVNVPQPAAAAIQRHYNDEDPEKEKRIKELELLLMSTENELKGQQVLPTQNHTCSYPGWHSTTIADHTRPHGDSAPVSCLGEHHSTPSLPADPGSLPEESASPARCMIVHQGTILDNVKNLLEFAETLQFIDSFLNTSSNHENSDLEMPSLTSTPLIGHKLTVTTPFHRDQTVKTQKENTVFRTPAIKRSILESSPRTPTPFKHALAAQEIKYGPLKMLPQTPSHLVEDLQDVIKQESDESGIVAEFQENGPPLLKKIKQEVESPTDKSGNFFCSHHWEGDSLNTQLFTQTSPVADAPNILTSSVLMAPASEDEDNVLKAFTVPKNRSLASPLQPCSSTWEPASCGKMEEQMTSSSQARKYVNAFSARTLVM
For the compound `CCCCCOC(=O)c1ccccc1C(=O)OCCCCC`, the result was inactive.
Still for that read-out and setting: for `c1ccc(C2CO2)cc1` (configuration not stated) the value was “inactive”; for `Clc1ccccc1Cl`, “inactive”.
The same measure, in the same setting: for `Brc1ccc(Oc2ccccc2)cc1` the value was “inactive”; for `[Cl-].[Cl-].[Hg+2]`, “inactive”; for `CN(C)[C@@H]1C(=O)C(C(N)=O)=C(O)[C@@]2(O)C(=O)C3=C(O)c4c(O)cccc4[C@@](C)(O)[C@H]3C[C@@H]12`, “inactive”.
Turning to `Oc1ccc2ccc3cccc4ccc1c2c34`, the compound was called inactive.
`[As]#[In]`: the compound was called inactive.
Take `ClCCOCCCl`: the outcome was inactive.
On the same count and under the same terms, for `CN(C)C(=O)Nc1ccc(Cl)cc1` the value was “inactive”.
On to `CCNS(=O)(=O)C(F)(F)C(F)(F)C(F)(F)C(F)(F)C(F)(F)C(F)(F)C(F)(F)C(F)(F)F`, for which the AC50 was 25.8 µM (active) and the result was inactive.
Take `O=[N+]([O-])C(Br)(CO)CO`: the compound was called inactive.
Still for that read-out and setting: for `Cn1cc(-c2ccccc2)c(=O)c(-c2cccc(C(F)(F)F)c2)c1` the value was “inactive”.
Still for that read-out and setting: for `CC(C)N(Cc1ccccc1)C(=O)C(C)(C)C` the value was “inactive”; for `O=C(Nc1ccccc1)c1ccccc1I`, “inactive”.
The same measure, in the same setting: for `C[C@]12C=CC3=C4CCC(=O)C=C4CC[C@H]3[C@@H]1CC[C@@H]2O` the value was “inactive”.
For the compound `CNC(=O)Oc1cccc2c1OC(C)(C)C2`, the compound was classed as inactive.
On the same count and under the same terms, for `CN(C)c1ccccc1` the value was “inactive”; for `CN(C)c1ccc(C(=O)c2ccc(N(C)C)cc2)cc1`, “inactive”.
Regarding `O=C(O)C1C2CCC(O2)C1C(=O)O` (configuration not stated), the compound was called inactive.
For the compound `CCCCCCCCn1sccc1=O`, the AC50 was 11.6 µM (active).
On to `c1ccc(N=Nc2ccccc2)cc1`, for which the compound was called inactive.
For `ClC1=C(Cl)C2(Cl)C3C(Cl)C=CC3C1(Cl)C2(Cl)Cl` (configuration not stated), the result was inactive.
With `CC(C)(OOC(C)(C)c1ccccc1)c1ccccc1`, the compound was called inactive.
Same read-out and setting: for `c1ccc(NNc2ccccc2)cc1` the value was “inactive”; for `O=[N+]([O-])c1ccc(Oc2ccc(Cl)cc2Cl)cc1`, “inactive”; for `O=C(N[C@H](c1ccccc1)[C@@H]1CN2CCC1CC2)c1c(Cl)ccc(C(F)(F)F)c1Cl`, “inactive”.
Turning to `CC(C)(C)C(O)(CCc1ccc(Cl)cc1)Cn1cncn1` (configuration not stated), the compound was called inactive.

A further test concerns the target Nuclear respiratory factor 1 (Homo sapiens) (UniProt Q16656). The experiment in a line: ATG_NRF1_CIS: Attagene CIS-FACTORIAL HepG2 Assay for human Nuclear Respiratory Factor 1 (NRF1) Orphan Gene (AID 2282987). The following applies: HepG2 NRF1 cis-element reporter, Attagene multiplex; actives raise or lower the signal. In short, it runs like this: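 Using DMSO as baseline, gain- or loss-of-signal was fitted for reporter mRNA levels in HepG2 cells transiently transfected with cis-regulated reporter units. Samples were taken 24 h after dosing and read by RT-PCR with capillary electrophoresis.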
With `CCCCCOC(=O)c1ccccc1C(=O)OCCCCC`, the call was inactive.
For `Brc1ccc(Oc2ccccc2)cc1`, the compound was called inactive.
Same read-out and setting: for `[As]#[In]` the value was “inactive”.
Take `O=C(Nc1ccccc1)c1ccccc1I`: the compound was called inactive.
Regarding `CNC(=O)Oc1cccc2c1OC(C)(C)C2`, the compound was classed as inactive.
Take `CN(C)c1ccc(C(=O)c2ccc(N(C)C)cc2)cc1`: the result was inactive.
As to `CCCCCCCCn1sccc1=O`, the AC50 is 16.5 µM (active).
With `c1ccc(N=Nc2ccccc2)cc1`, the outcome was inactive.
Same read-out and setting: for `ClC1=C(Cl)C2(Cl)C3C(Cl)C=CC3C1(Cl)C2(Cl)Cl` (configuration not stated) the value was “inactive”.
In the case of `CC(C)(OOC(C)(C)c1ccccc1)c1ccccc1`, the AC50 is 63 µM (active).
As to `c1ccc(NNc2ccccc2)cc1`, the call was inactive.
Turning to `O=[N+]([O-])c1ccc(Oc2ccc(Cl)cc2Cl)cc1`, the outcome was inactive.

Tested on in another test: not listed separately
As to the kind of experiment: ATG_NFI_CIS: Attagene CIS-FACTORIAL HepG2 Assay for human Nuclear Factor I (NFI) (AID 2282989). The note with it: HepG2 cis-regulatory reporter, NFI response element transcription; actives raise or lower the signal. Summed up: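 Reporter transcription driven by endogenous transcription factors in HepG2 cells; 24 h treatment. Quantitation by labelled RT-PCR fragments on capillary electrophoresis, gain- or loss-of-signal relative to DMSO.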
For the compound `CCCCCOC(=O)c1ccccc1C(=O)OCCCCC`, the result was inactive.
Take `c1ccc(C2CO2)cc1` (configuration not stated): the compound was called inactive.
For the compound `Clc1ccccc1Cl`, the call was inactive.
Turning to `Brc1ccc(Oc2ccccc2)cc1`, the AC50 was 158 µM (active).
In the case of `[Cl-].[Cl-].[Hg+2]`, the call was inactive.
The same measure, in the same setting: for `CN(C)[C@@H]1C(=O)C(C(N)=O)=C(O)[C@@]2(O)C(=O)C3=C(O)c4c(O)cccc4[C@@](C)(O)[C@H]3C[C@@H]12` the value was “inactive”.
The same measure, in the same setting: for `Oc1ccc2ccc3cccc4ccc1c2c34` the value was “inactive”; for `[As]#[In]`, “inactive”; for `ClCCOCCCl`, “inactive”.
Still for that read-out and setting: for `CN(C)C(=O)Nc1ccc(Cl)cc1` the value was “inactive”.
Take `CCNS(=O)(=O)C(F)(F)C(F)(F)C(F)(F)C(F)(F)C(F)(F)C(F)(F)C(F)(F)C(F)(F)F`: the AC50 was 117 µM (active) and 61.4 µM (active); the outcome was inactive.
Turning to `O=[N+]([O-])C(Br)(CO)CO`, the result was inactive.
For the compound `Cn1cc(-c2ccccc2)c(=O)c(-c2cccc(C(F)(F)F)c2)c1`, the result was inactive.
The same measure, in the same setting: for `CC(C)N(Cc1ccccc1)C(=O)C(C)(C)C` the value was “inactive”; for `O=C(Nc1ccccc1)c1ccccc1I`, “inactive”.
Turning to `C[C@]12C=CC3=C4CCC(=O)C=C4CC[C@H]3[C@@H]1CC[C@@H]2O`, the AC50 was 11.9 µM (active) and the result was inactive.
For `CNC(=O)Oc1cccc2c1OC(C)(C)C2`, the call was inactive.
Same read-out and setting: for `CN(C)c1ccccc1` the value was “inactive”.
The same measure, in the same setting: for `CN(C)c1ccc(C(=O)c2ccc(N(C)C)cc2)cc1` the value was “inactive”; for `O=C(O)C1C2CCC(O2)C1C(=O)O` (configuration not stated), “inactive”.
Turning to `CCCCCCCCn1sccc1=O`, the AC50 was 17.2 µM (active).
As to `c1ccc(N=Nc2ccccc2)cc1`, the result was inactive.
On to `ClC1=C(Cl)C2(Cl)C3C(Cl)C=CC3C1(Cl)C2(Cl)Cl` (configuration not stated), for which the AC50 is 186 µM (active).
As to `CC(C)(OOC(C)(C)c1ccccc1)c1ccccc1`, the AC50 is 59.1 µM (active).
Regarding `c1ccc(NNc2ccccc2)cc1`, the call was inactive.
The same measure, in the same setting: for `O=[N+]([O-])c1ccc(Oc2ccc(Cl)cc2Cl)cc1` the value was “inactive”.
On the same count and under the same terms, for `O=C(N[C@H](c1ccccc1)[C@@H]1CN2CCC1CC2)c1c(Cl)ccc(C(F)(F)F)c1Cl` the value was “inactive”; for `CC(C)(C)C(O)(CCc1ccc(Cl)cc1)Cn1cncn1` (configuration not stated), “inactive”.

For the origin of these results see PubChem BioAssay (EPA / NIEHS).
